# The list is not random: actives were taken first. Their share in the collection is about 6.7%.
# C diff HTS – C. difficile growth inhibition. Clostridium difficile clinical isolate growth, OD600, 24 h; active compounds read low. growth activity, negative = inhibition, % at 16 µg/mL (by protocol). 86,000 compounds, 0.25% hits. AID 1259249;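 active means mean growth activity at or below -80% and every replicate also at or below -80%; inconclusive means mean at or below -80% but some replicate above -80%; inactive means mean growth activity above -80%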;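 further: 0% = DMSO wells and -100% = levofloxacin 16 µg/mL wells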
# Pf Dd2 inh – P. falciparum Dd2 growth inhibition; SYBR Green, 72 h; active compounds read low; activity change, % at 10 µM; 94,000 compounds, 2.3% hits; in the data active means activity change below about -80%; inconclusive means no clear call, values can overlap the other calls
# T cruzi growth-1 – blocks T. cruzi growth in NIH3T3 culture; T. cruzi beta-gal in NIH3T3, GalScreen luminescence, 90 h; inhibition, % at 8.34 µM; 77,000 compounds, 5.9% hits;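 active means mean inhibition above about 93%, with at least 55% of replicates each passing it, limit read from the data, passing the limit was not always enough; inconclusive means only one of those two conditions holds; inactive means neither condition holds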
# T cruzi growth-2 – Trypanosoma cruzi proliferation inhibition | shares compounds with T cruzi growth-1 | T. cruzi beta-gal in NIH3T3, GalScreen luminescence, 90 h | inhibition, % at 8.35 µM | 5,600 compounds, 72% hits | AID 651739;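 active means mean replicate inhibition above about 95% and at least 55% of replicates individually reaching it, limit read from the data; inconclusive means only one of the two criteria is met; inactive means neither criterion is met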
# T cruzi growth-3 – blocks T. cruzi growth in NIH3T3 host cells; shares compounds with T cruzi growth-1; T. cruzi beta-gal in NIH3T3, GalScreen luminescence, 90 h; inhibition, % at 2.09 µM; 5,600 compounds, 21% hits;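 active means mean inhibition above about 95%, with at least 55% of replicates also reaching it, limit read from the data; inconclusive means meets just one of the two conditions; inactive means meets neither condition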;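 further: plate controls were neutral control median for no effect and positive control median for full effect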
# 3T3 cytotox – kills mouse NIH/3T3 fibroblasts; cytotoxicity (signal decrease), % at 8.35 µM; 5,600 compounds, 14% hits; NIH/3T3 viability, CellTiter-Glo ATP luminescence, 90 h; shares compounds with T cruzi growth-1;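 active means mean signal decrease across replicates above about 35% based on untreated-well scatter, with enough replicates individually passing, limit read from the data; inconclusive means no rule stated though some were filed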;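 further: 0% = median of neutral control wells and 100% = median of positive control wells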
# 3T3 cytotox 2 – kills mouse NIH/3T3 fibroblasts. shares compounds with T cruzi growth-1. NIH/3T3 viability, CellTiter-Glo ATP luminescence, 90 h. inhibition, % at 24.9 µM. 5,600 compounds, 56% hits. AID 651744;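 active means mean loss of cell viability signal at or above a set limit, and enough replicates individually reaching it; inconclusive means meets only the mean limit or only the replicate share; inactive means meets neither condition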;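 further: 0% = median of neutral control wells and 100% = median of positive control wells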
# The depositor's hits bear a star; u = inconclusive; x = no result shown.
SMILES,C diff HTS,Pf Dd2 inh,T cruzi growth-1,T cruzi growth-2,T cruzi growth-3,3T3 cytotox,3T3 cytotox 2
CC=Cc1ccc2n(c1=O)C[C@@H]1[C@@H](CO)[C@H](C(=O)NC3CCC3)[C@H]2N1C(=O)c1ccccn1 (mixture of isomers),1,x,-28,x,x,x,x
C[C@@H]1CN([C@@H](C)CO)C(=O)CCCn2cc(nn2)CO[C@H]1CN(C)C,-5,6,-119,x,x,x,x
N#C[C@H]1[C@H](c2ccc(C#CC3CC3)cc2)[C@@H](CO)N1S(=O)(=O)c1ccccc1,4,-58,97*,100*,103*,3,13
C[C@@H]1CN([C@H](C)CO)C(=O)c2cccc(NC(=O)c3nc4ccccc4s3)c2O[C@@H]1CN(C)Cc1ccc(C(=O)O)cc1,-1,-33,31,x,x,x,x
C[C@H](CO)N1C[C@H](C)[C@@H](CN(C)Cc2ccc(C(F)(F)F)cc2)Oc2ccc(NS(=O)(=O)c3ccc(Cl)cc3)cc2C1=O,21,-4,64,x,x,x,x
C/C=C/c1cnc2c(c1)C(=O)N([C@@H](C)CO)C[C@@H](C)[C@H](CN(C)Cc1ccccc1F)O2,x,20,x,x,x,x,x
O=C(C[C@@H]1C=C[C@@H](NC(=O)c2ccc3c(c2)OCO3)[C@@H](CO)O1)NCc1ccc(Cl)cc1,0,-12,60,x,x,x,x
Cc1ccc(S(=O)(=O)N(C)C[C@@H]2Oc3ccc(NC(=O)CCCCCC(=O)Nc4ccccc4N)cc3CC(=O)N([C@@H](C)CO)C[C@H]2C)cc1,-6,-68,16,x,x,x,x
C[C@@H]1CN([C@H](C)CO)S(=O)(=O)c2ccc(Br)cc2O[C@@H]1CN(C)S(=O)(=O)c1ccccc1,20,2,x,x,x,x,x
CC(C)NC(=O)N(C)C[C@H]1Oc2c(NC(=O)Nc3cccc4ccccc34)cccc2C(=O)N([C@H](C)CO)C[C@H]1C,2,-29,47,x,x,x,x
C[C@@H]1CN([C@@H](C)CO)C(=O)c2cc(NC(=O)Nc3ccc4c(c3)OCO4)ccc2O[C@@H](C)CCCCO[C@@H]1CN(C)S(=O)(=O)c1ccc(F)cc1,1,-74,44,x,x,x,x
Cc1ccc(S(=O)(=O)N(C)C[C@@H]2OCCCC[C@H](C)Oc3ccc(NC(=O)c4ccccc4)cc3C(=O)N([C@H](C)CO)C[C@H]2C)cc1,x,-81*,101*,99*,27,9,49*
COc1ccc(C#Cc2ccc3c(c2)[C@H]2[C@H](CCN2C(C)=O)[C@H](CO)N3)cc1,-14,-13,54,x,x,x,x
CCCN(C)C[C@H]1Oc2cc(C#Cc3ccccc3F)ccc2S(=O)(=O)N([C@H](C)CO)C[C@H]1C,10,-74,80,x,x,x,x
COc1cccc(NC(=O)N2CC3(C2)[C@@H](c2ccccc2)[C@@H](CO)N3C(=O)C2CC2)c1,-2,-12,x,x,x,x,x
O=C(Cc1ccccc1)N1C[C@H]2[C@@H](c3ccccc31)[C@@H](CO)N2C(=O)C1CC1,-3,-11,17,x,x,x,x
O=C(C[C@H]1C=C[C@@H](NC(=O)C2CCC2)[C@@H](CO)O1)NCC1CC1,-1,-8,-11,x,x,x,x
Cc1noc(C)c1S(=O)(=O)Nc1ccc2c(c1)C(=O)N([C@@H](C)CO)C[C@@H](C)[C@@H](CN(C)Cc1ccc(C(F)(F)F)cc1)OCCCC[C@H](C)O2,x,-48,103*,89,110*,0,60*
C[C@@H]1CN([C@@H](C)CO)S(=O)(=O)c2ccc(C#CC3CC3)cc2O[C@H]1CN(C)Cc1ccccn1,-6,-37,u,100*,79,64*,72*
N#C[C@H]1[C@@H](c2ccc(C#Cc3ccc(F)cc3)cc2)[C@H](CO)N1C(=O)C1CCCC1,-7,-72,93,x,x,x,x
Cc1ccccc1-c1ccc2c(c1)O[C@@H](CN(C)C(=O)Nc1ccc(C(F)(F)F)cc1)[C@H](C)CN([C@H](C)CO)S2(=O)=O,36,-45,101*,92,98*,51*,104*
C[C@@H]1CN([C@@H](C)CO)C(=O)c2c(c3ccccc3n2C)-c2ccccc2CO[C@H]1CN(C)S(=O)(=O)c1ccc([N+](=O)[O-])cc1,-28,-76,x,x,x,x,x
C[C@H]1CN([C@@H](C)CO)C(=O)Cc2cc(NC(=O)Nc3cccc4ccccc34)ccc2O[C@@H]1CN(C)CC1CCCCC1,-1,-26,80,x,x,x,x
C[C@H](CO)N1C[C@H](C)[C@H](CN(C)CC2CC2)OCCCC[C@H](C)Oc2ccc(NC(=O)C3CCCCC3)cc2C1=O,11,-73,x,x,x,x,x
Cc1ccc(-c2cnc3c(c2)C(=O)N([C@H](C)CO)C[C@H](C)[C@H](CN(C)Cc2ccccc2F)O3)cc1,13,-28,93,x,x,x,x
SMILES,C diff HTS,Pf Dd2 inh,T cruzi growth-1,T cruzi growth-2,T cruzi growth-3,3T3 cytotox,3T3 cytotox 2
C[C@@H]1CCCCO[C@H](CN(C)S(=O)(=O)c2ccc(F)cc2)[C@@H](C)CN([C@@H](C)CO)C(=O)c2cc(NS(=O)(=O)c3ccc(Cl)cc3)ccc2O1,2,-51,97*,105*,111*,2,8
COc1ccccc1C#Cc1ccc2c(c1)O[C@@H](CN(C)Cc1ccncc1)[C@@H](C)CN([C@@H](C)CO)S2(=O)=O,-1,u,123*,101*,101*,10,40*
CC(=O)N1[C@@H](CO)[C@@H](c2ccc(C3=CCCC3)cc2)[C@@H]1CNC(=O)CN(C)C,-3,8,79,x,x,x,x
C[C@@H]1CCCCO[C@H](CN(C)S(=O)(=O)c2ccc(F)cc2)[C@H](C)CN([C@H](C)CO)C(=O)c2cc(NC(=O)Nc3ccc(F)cc3)ccc2O1,-2,-79,101*,96*,110*,13,40*
COc1ccccc1NC(=O)N[C@@H]1CC[C@H](CC(=O)N[C@@H](C)c2ccccc2)O[C@@H]1CO,x,8,18,x,x,x,x
C[C@H]1CN([C@@H](C)CO)S(=O)(=O)c2ccc(/C=C/c3ccccc3)cc2O[C@H]1CN(C)Cc1cncnc1,-2,-48,103*,95*,78,57*,46*
COc1ccc(NC(=O)N(C)C[C@@H]2Oc3ccc(NC(=O)c4ccncc4)cc3C(=O)N([C@H](C)CO)C[C@H]2C)cc1,-1,-6,15,x,x,x,x
C[C@@H]1CN([C@@H](C)CO)C(=O)c2cc(NC(=O)Nc3cccc4ccccc34)ccc2O[C@@H](C)CCCCO[C@H]1CN(C)Cc1ccc2c(c1)OCO2,x,-78,121*,106*,91,26,105*
C[C@H](NC(=O)C[C@H]1C=C[C@H](NC(=O)Cc2ccccn2)[C@@H](CO)O1)c1ccccc1,3,21,22,x,x,x,x
O=C(C1CC1)N1[C@@H](CO)[C@@H](c2ccccc2)C12CN(Cc1cncnc1)C2,-1,-26,x,x,x,x,x
O=C(Nc1ccccc1)N1CCCCN2[C@@H](CO)[C@H](c3ccc(-c4ccccc4)cc3)[C@@H]2C1,29,-44,99*,91,74,44*,103*
C[C@H]1CCCCO[C@@H](CN(C)Cc2ccc3c(c2)OCO3)[C@@H](C)CN([C@@H](C)CO)C(=O)c2cc(NC(=O)Nc3ccc(C(F)(F)F)cc3)ccc2O1,-19,-89*,121*,91,116*,47*,105*
Cc1cc(C(=O)Nc2cccc3c2O[C@@H](CN(C)Cc2ccc(-c4ccccc4)cc2)[C@H](C)CN([C@H](C)CO)C3=O)n(C)n1,6,-29,91,x,x,x,x
O=C(Cc1ccccc1)N1CC(=O)N2[C@H](CO)[C@@H](c3ccc(C#CCc4ccccc4)cc3)[C@H]2C1,38,-43,x,x,x,x,x

# Source: PubChem BioAssay
